This is a sample that favours compounds with a hit; in the whole collection about 1% have one here.
MEX-5 binding – MEX-5 zinc finger RNA-binding disruptors – biochemical, C. elegans, fluorescence polarization, MLPCN library, primary screen | Zinc finger protein mex-5 (Caenorhabditis elegans), Q9XUB2 | activity score (negative = inhibition of binding), % at 10 µM | hit rate 0.38% among 300,000 | MEX-5/FITC-TCR2 RNA binding; active compounds read low;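 active = inhibition past about -25% in most replicates, and total fluorescence under double the plate's negative control median, limit read from the data; inconclusive = replicates evenly split on the limit, or fluorescence at least double controls; inactive = too little inhibition in most replicates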
Target sequence (Q9XUB2 whole entry, looked up): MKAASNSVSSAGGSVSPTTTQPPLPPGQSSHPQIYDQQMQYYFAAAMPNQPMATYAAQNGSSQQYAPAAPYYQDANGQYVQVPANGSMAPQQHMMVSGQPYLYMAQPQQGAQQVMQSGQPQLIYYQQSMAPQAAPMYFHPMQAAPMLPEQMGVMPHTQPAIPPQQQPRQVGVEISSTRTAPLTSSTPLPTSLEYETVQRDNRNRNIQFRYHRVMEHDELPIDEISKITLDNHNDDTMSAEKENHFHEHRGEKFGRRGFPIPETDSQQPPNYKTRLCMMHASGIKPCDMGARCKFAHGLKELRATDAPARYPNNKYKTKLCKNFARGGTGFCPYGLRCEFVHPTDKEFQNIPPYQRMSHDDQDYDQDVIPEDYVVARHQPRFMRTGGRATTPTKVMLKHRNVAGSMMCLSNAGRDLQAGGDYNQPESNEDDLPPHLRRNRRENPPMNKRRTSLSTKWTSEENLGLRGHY
EBV gp42 block – Epstein-Barr virus gp42 inhibitors, primary screen, biochemical, uHTS, fluorescence polarization; inhibition, % (tested at 21.74 µM); Fluorescence polarization binding assay, mP read-out; hit rate 0.42% among 220,000; Glycoprotein 42 (Epstein-Barr virus (strain AG876)), Q1HVG2; in the data active = inhibition above about 50%
EBNA-1 inhibitor – EBNA-1 DNA-binding inhibitors, primary screen, biochemical, fluorescence polarization | inhibition, % at 14.8 µM | hit rate 0.34% among 300,000 | AID 1950, 2009; in the data active = inhibition above about 28%
ZTA counter – counter-screen for EBNA-1 inhibitors: inhibitors of Epstein-Barr virus ZTA | inhibition, % at 11 µM | hit rate 0.15% among 320,000 | ZTA-DNA binding, fluorescence polarization; in the data active = inhibition above about 33%
A number is an active result.

Screening Nc1cccc(N2C(=O)c3cccc4c(N)ccc(c34)C2=O)c1 returned MEX-5 binding inconclusive, EBNA-1 inhibitor inactive and ZTA counter inactive.
For O=C(NNC(=O)c1sccc1-n1cccc1)c1cccc(Cl)c1 the results were MEX-5 binding inactive, EBV gp42 block 67, EBNA-1 inhibitor inactive and ZTA counter inactive.
Screening Cc1ccc(NC(=O)CCNC(=O)c2ccc(Br)cc2)cc1S(=O)(=O)N1CCCCCC1 returned MEX-5 binding inactive, EBNA-1 inhibitor inactive and ZTA counter inactive.
Cc1ccc2c(Cl)cc(Cl)c(OCC(=O)NCc3ccco3)c2n1 was read as EBV gp42 block 69.
Screening COc1cc2c(cc1OC)-c1c(OC)c(OC)cc3ccnc(c13)C2=O returned MEX-5 binding -57, EBV gp42 block inactive, EBNA-1 inhibitor inactive and ZTA counter inactive.
O=C(NC1CCCC1)C(c1ccccn1)N(Cc1ccccc1F)C(=O)c1csnn1 (stereo not given) was read as MEX-5 binding inactive, EBNA-1 inhibitor inactive and ZTA counter inactive.
Screening COC(=O)c1ccc2nc(NC(=O)CSCC(=O)OCC(=O)c3ccccc3)sc2c1 returned MEX-5 binding inactive, EBV gp42 block inactive, EBNA-1 inhibitor inactive and ZTA counter inactive.
`COc1cc(CN2CCN(c3cccc(C)c3C)CC2)cc(OC)c1O` gave MEX-5 binding inactive, EBV gp42 block 111, EBNA-1 inhibitor inactive and ZTA counter inactive.
For Cc1ccn2c(=O)nc(SCC(=O)Nc3cc(C)on3)nc2c1 the results were MEX-5 binding -26, EBNA-1 inhibitor inactive and ZTA counter inactive.
Screening Cn1c(=O)c(NCCc2ccccc2)c2c3c(cccc31)C(=O)c1ccccc1-2 returned MEX-5 binding inconclusive, EBV gp42 block active, EBNA-1 inhibitor inactive and ZTA counter inactive.
Screening CCCn1c(SC(C)C(=O)NCC2CCCO2)nc2sc3c(c2c1=O)CCC3 (stereo not given) returned MEX-5 binding inactive, EBNA-1 inhibitor inactive and ZTA counter inactive.
For COc1ccc(Cl)cc1N=Cc1c(O)c2ccccc2oc1=O the results were MEX-5 binding inactive, EBNA-1 inhibitor inactive and ZTA counter inactive.
Screening COC(=O)C1=NN(C(=O)c2ccccc2)C(O)(c2ccc([N+](=O)[O-])cc2)C1 (stereo not given) returned MEX-5 binding inactive.
Screening O=c1[nH]cc(S(=O)(=O)N2CCN(c3cccc(Cl)c3)CC2)c(=O)[nH]1 returned MEX-5 binding inactive, EBNA-1 inhibitor inactive and ZTA counter inactive.
`CCc1ccc(NC(=O)/C(C#N)=C/c2cc3ccc(C)cc3nc2N2CCOCC2)cc1` gave MEX-5 binding -40.7, EBV gp42 block inactive, EBNA-1 inhibitor inactive and ZTA counter inactive.
`O=C(COc1ccc(Br)cc1Cl)NC(=S)N1CCc2ccccc21` gave MEX-5 binding inactive, EBV gp42 block inactive, EBNA-1 inhibitor inactive and ZTA counter inactive.
Screening CC(=O)c1ccc(NC(=O)COC(=O)c2c3c(nc4ccccc24)/C(=C\c2cccs2)CCC3)cc1 returned MEX-5 binding inactive, EBV gp42 block inactive, EBNA-1 inhibitor 44 and ZTA counter inactive.
CCOc1ccc(N(C)Cc2cc(=O)oc3ccc(OCC)cc23)cc1 was read as MEX-5 binding inactive.
c1ccc2c(c1)oc1c(NCCCn3ccnc3)ncnc12 was read as MEX-5 binding inactive, EBV gp42 block inactive, EBNA-1 inhibitor inactive and ZTA counter inactive.
Screening Cc1cc(/C=C(\C#N)c2nc3ccccc3[nH]2)c(C)n1C returned MEX-5 binding -28, EBV gp42 block 105, EBNA-1 inhibitor inactive and ZTA counter inactive.
For Cc1ccc(C)c(OCCn2cc(/C=C(\C#N)C(=O)NCc3cccs3)c3ccccc32)c1 the results were MEX-5 binding inactive, EBV gp42 block inactive, EBNA-1 inhibitor inactive and ZTA counter inactive.
Screening CCOC(=O)C(Cc1ccc(NC(=O)/C(=C/c2ccc(OC(C)=O)cc2)NC(C)=O)cc1)N1C(=O)c2ccccc2C1=O (stereo not given) returned MEX-5 binding inactive, EBV gp42 block inactive, EBNA-1 inhibitor inactive and ZTA counter inactive.
CCOc1ccc(C(=O)NCCN(C)C)cc1 was read as MEX-5 binding inactive, EBV gp42 block inactive, EBNA-1 inhibitor inactive and ZTA counter inactive.
CC(=O)c1ccc(S(=O)(=O)N(C)CCCC(=O)N2CCN(c3ncccn3)CC2)cc1 was read as ZTA counter inactive.
CCOc1ccc2c(c1)/C(=C(\C(Cl)=C(Cl)Cl)[N+](=O)[O-])N2 was read as MEX-5 binding -43.9, EBV gp42 block inactive, EBNA-1 inhibitor inactive and ZTA counter inactive.
COc1ccc(S(=O)(=O)N2CCN(C(c3ccccc3)c3ccccc3)CC2)cc1NC(C)=O was read as MEX-5 binding inactive, EBNA-1 inhibitor inactive and ZTA counter inactive.
For CCOc1ccc(NC(=O)CCNC(=O)C2CCN(S(=O)(=O)c3ccccc3)CC2)cc1 the results were MEX-5 binding inactive, EBNA-1 inhibitor inactive and ZTA counter inactive.
Oc1ccc(NC(=S)N=Nc2c(O)[nH]c3ccccc23)cc1 was read as MEX-5 binding -25.9, EBV gp42 block inactive, EBNA-1 inhibitor inactive and ZTA counter inactive.
`CN1CCc2c(sc(NC(=O)c3ccc4ccccc4c3)c2C(N)=O)C1` gave MEX-5 binding -92, EBNA-1 inhibitor inactive and ZTA counter inactive.
ClCc1nc2ccccc2c2ccccc12 was read as MEX-5 binding inactive, EBNA-1 inhibitor inactive and ZTA counter inactive.
`O=C(O)CSc1cc(NS(=O)(=O)c2ccc(Cl)cc2)c2ccccc2c1O` gave MEX-5 binding inactive, EBNA-1 inhibitor inactive and ZTA counter inactive.
Screening Cc1ccsc1C=Nc1ccc(O)cc1 returned MEX-5 binding inactive, EBV gp42 block inactive, EBNA-1 inhibitor inactive and ZTA counter 38.
`CCn1cnc2scc(-c3ccccc3)c2c1=O` gave MEX-5 binding inactive, EBV gp42 block inactive, EBNA-1 inhibitor inactive and ZTA counter inactive.
For COc1ccc(C(CC(=O)N2CCCC2)c2c(OC)cc(OC)c3c(-c4ccccc4)cc(=O)oc23)cc1 (stereo not given) the results were MEX-5 binding inactive, EBV gp42 block 82, EBNA-1 inhibitor inactive and ZTA counter inactive.
Screening O=c1cc(-c2ccccc2)nc2c(-c3ccccc3)c(C(F)(F)F)[nH]n12 returned MEX-5 binding inactive, EBV gp42 block 59.9, EBNA-1 inhibitor inactive and ZTA counter inactive.
CCOc1cccc(=O)c2c(C)n(-c3ccc(C(=O)O)cc3)c(C)c12 was read as MEX-5 binding -36, EBV gp42 block inactive, EBNA-1 inhibitor inactive and ZTA counter 41.
For COC(=O)[C@H](CCSC)NC(=O)NC1CCN(Cc2ccccc2)CC1 the results were MEX-5 binding -36, EBV gp42 block inactive, EBNA-1 inhibitor inactive and ZTA counter inactive.
`COC(=O)c1cc(C(=O)c2ccc(Cl)cc2)n2c(=O)/c(=C\N(C)C)sc12` gave EBV gp42 block 61.6, EBNA-1 inhibitor inactive and ZTA counter inactive.
Screening CCOC(=O)C1=C(COC(=O)/C=C/c2cccc(OC)c2OC)NC(=O)NC1C (stereo not given) returned MEX-5 binding inactive, EBNA-1 inhibitor inactive and ZTA counter inactive.
Screening O=[N+]([O-])c1ccc(N2N=C(c3ccco3)CC2c2ccccc2)cc1 (stereo not given) returned MEX-5 binding inactive, EBV gp42 block 70, EBNA-1 inhibitor inactive and ZTA counter inactive.
For CCCCOc1ccc2c(c1)/C(=C(\C(Cl)=C(Cl)Cl)[N+](=O)[O-])N2 the results were MEX-5 binding -58.9, EBV gp42 block 56.4, EBNA-1 inhibitor inactive and ZTA counter inactive.
